C diff growth = blocks growth of Clostridium difficile; growth activity, negative = inhibition, % at 16 µg/mL (by protocol); actives 0.25% (n = 86,000); Clostridium difficile clinical isolate growth, OD600, 24 h; hits give low values;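 active = mean growth activity at or below -80% and every replicate also at or below -80%; inconclusive = mean at or below -80% but some replicate above -80%; inactive = mean growth activity above -80%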;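 also: 0% = DMSO wells and -100% = levofloxacin 16 µg/mL wells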
Pf Dd2 inh = P. falciparum Dd2 growth inhibition. SYBR Green, 72 h; hits give low values. activity change, % at 10 µM. actives 2.3% (n = 94,000). AID 1159554; in the data active = activity change below about -80%; inconclusive = no clear call, values can overlap the other calls
T cruzi growth-1 = T. cruzi proliferation inhibition; T. cruzi beta-gal in NIH3T3, GalScreen luminescence, 90 h; actives 5.9% (n = 77,000); inhibition, % at 8.34 µM; AID 624255;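 active = mean inhibition above about 93%, with at least 55% of replicates each passing it, limit read from the data, passing the limit was not always enough; inconclusive = only one of those two conditions holds; inactive = neither condition holds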
T cruzi growth-2 = blocks T. cruzi growth in NIH3T3 host cells | shares compounds with T cruzi growth-1 | T. cruzi beta-gal in NIH3T3, GalScreen luminescence, 90 h | inhibition, % at 8.35 µM | actives 72% (n = 5,600);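 active = mean replicate inhibition above about 95% and at least 55% of replicates individually reaching it, limit read from the data; inconclusive = only one of the two criteria is met; inactive = neither criterion is met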
T cruzi growth-3 = inhibitors of T. cruzi proliferation. shares compounds with T cruzi growth-1. T. cruzi beta-gal in NIH3T3, GalScreen luminescence, 90 h. inhibition, % at 2.09 µM. actives 21% (n = 5,600);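 active = mean inhibition above about 95%, with at least 55% of replicates also reaching it, limit read from the data; inconclusive = meets just one of the two conditions; inactive = meets neither condition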;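 also: plate controls were neutral control median for no effect and positive control median for full effect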
3T3 cytotox = cytotoxicity in mouse NIH/3T3 fibroblasts | shares compounds with T cruzi growth-1 | NIH/3T3 viability, CellTiter-Glo ATP luminescence, 90 h | cytotoxicity (signal decrease), % at 8.35 µM | actives 14% (n = 5,600);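 active = mean signal decrease across replicates above about 35% based on untreated-well scatter, with enough replicates individually passing, limit read from the data; inconclusive = no rule stated though some were filed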;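 also: 0% = median of neutral control wells and 100% = median of positive control wells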
NIH3T3 tox 2 = NIH/3T3 (mouse) viability loss. shares compounds with T cruzi growth-1. NIH/3T3 viability, CellTiter-Glo ATP luminescence, 90 h. inhibition, % at 24.9 µM. actives 56% (n = 5,600). AID 651744;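 active = mean loss of cell viability signal at or above a set limit, and enough replicates individually reaching it; inconclusive = meets only the mean limit or only the replicate share; inactive = meets neither condition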;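 also: 0% = median of neutral control wells and 100% = median of positive control wells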
Active calls of the source: *; u = inconclusive; x = no result given. Shown are actives, neighbours in structure and some others; about 6.7% of the full set was active somewhere.

SMILES | C diff growth | Pf Dd2 inh | T cruzi growth-1 | T cruzi growth-2 | T cruzi growth-3 | 3T3 cytotox | NIH3T3 tox 2
O=S(=O)(c1ccccc1)N1C[C@H]2[C@@H](c3ccccc31)[C@H](CO)N2Cc1ccc2c(c1)OCO2 | -9.1 | -11.8 | u | 93.3 | 41.9 | -5.3 | 3.1
COc1cccc(S(=O)(=O)N2C[C@@H]3N[C@H](C2)C3c2ccc(-c3ccccc3OC)cc2)c1 (some centres undefined) | 11.2 | -34.2 | x | x | x | x | x
CCNC(=O)C[C@H]1CC[C@@H]2[C@H](COc3ccc(NC(=O)Nc4ccccc4Cl)cc3C(=O)N2C)O1 | 1.5 | 1.5 | -0.3 | x | x | x | x
C[C@H](CO)N1C[C@H](C)[C@H](CN(C)Cc2ccccn2)Oc2cc(C#CC3CC3)ccc2S1(=O)=O | -2.8 | -22.9 | 59.5 | x | x | x | x
C[C@@H]1CN([C@H](C)CO)S(=O)(=O)c2ccc(C#CC3CC3)cc2O[C@H]1CN(C)Cc1ccccn1 | -7.6 | -28.3 | 109.5* | 76.2 | -3.1 | 101.8* | 76.1*
Cc1ccc(S(=O)(=O)Nc2ccc3c(c2)C(=O)N([C@@H](C)CO)C[C@H](C)[C@@H](CN(C)C(=O)Cc2ccccc2)OCCCC[C@@H](C)O3)cc1 | x | -73.6 | u | 106.3* | 63.9 | -27.6 | -4.4
CCCNC(=O)N1CC2(CCN(C(=O)COC)CC2)c2c(n(C)c3cc(OC)ccc23)[C@@H]1CO | 0.3 | 11.4 | x | x | x | x | x
C[C@@H]1CCCCO[C@H](CN(C)C(=O)Nc2cccc3ccccc23)[C@H](C)CN([C@@H](C)CO)C(=O)c2cc(NC(=O)Nc3ccc(F)cc3)ccc2O1 | 7.2 | -82.7* | 100.9* | 111.6* | 60.2 | -13.6 | -10.8
COCC(=O)N1[C@H](C#N)[C@H](c2ccccc2-c2cccc(OC)c2)[C@H]1CO | 92.9 | 18.2 | x | x | x | x | x
CCCN(C)C[C@@H]1Oc2cc(C#Cc3ccccc3OC)ccc2S(=O)(=O)N([C@@H](C)CO)C[C@@H]1C | 11.0 | -39.1 | 49.6 | x | x | x | x
Cc1ccc(S(=O)(=O)Nc2ccc3c(c2)C(=O)N([C@H](C)CO)C[C@@H](C)[C@H](CN(C)S(=O)(=O)c2ccc(F)cc2)OCCCC[C@H](C)O3)cc1 | -19.8 | -11.7 | x | x | x | x | x
COc1ccc2c3c([nH]c2c1)[C@@H](CO)N(C(=O)c1cccc(F)c1)CC31CN(C(=O)CC2CC2)C1 | -3.8 | -27.5 | x | x | x | x | x
C[C@@H]1CCCCO[C@@H](CN(C)Cc2ccc(C(=O)O)cc2)[C@H](C)CN([C@H](C)CO)C(=O)c2cc(NC(=O)CCCN(C)C)ccc2O1 | 4.9 | 10.8 | -96.2 | x | x | x | x
CCC(=O)N1CC2(CCN(Cc3cncnc3)CC2)c2c([nH]c3cc(OC)ccc23)[C@H]1CO | -7.7 | -54.3 | x | x | x | x | x
COc1ccc2c3c([nH]c2c1)[C@H](CO)NCC31CCN(C(=O)C2CCOCC2)CC1 | 1.7 | 45.6 | x | x | x | x | x
C[C@@H]1CCCCO[C@H](CN(C)C(=O)Cc2ccccc2)[C@@H](C)CN([C@@H](C)CO)C(=O)c2cc(NC(=O)Nc3ccc4c(c3)OCO4)ccc2O1 | 4.4 | -83.8* | u | 108.8* | 29.7 | -8.3 | -2.7
C[C@H]1CN([C@@H](C)CO)C(=O)c2c(c3ccccc3n2C)-c2ccccc2CO[C@H]1CN(C)C(=O)Cc1ccccc1 | -1.0 | -70.2 | 30.3 | x | x | x | x
CN(C)CC#Cc1ccc([C@@H]2[C@@H](CO)N3CCCCN(C(=O)CN(C)C)C[C@@H]23)cc1 | 0.3 | -4.5 | 19.3 | x | x | x | x
CC(C)C#Cc1cnc2c(c1)C(=O)N([C@H](C)CO)C[C@@H](C)[C@H](CN(C)C(=O)c1cccc(F)c1)O2 | -0.4 | -66.7 | 46.2 | x | x | x | x
COc1ccccc1-c1ccc2c(c1)O[C@@H](CN(C)C(C)=O)[C@H](C)CN([C@H](C)CO)S2(=O)=O | 3.0 | 18.2 | 16.5 | x | x | x | x
COc1cccc(C#Cc2cnc3c(c2)C(=O)N([C@H](C)CO)C[C@H](C)[C@@H](CN(C)C(=O)C2CCCCC2)O3)c1 | 28.0 | -87.4* | 101.1* | 109.9* | 39.1 | -4.1 | 102.7*
COc1cccc(C#Cc2ccc([C@@H]3[C@H]4CN(S(=O)(=O)c5ccccc5C)CC(=O)N4[C@H]3CO)cc2)c1 | 8.1 | -57.9 | x | x | x | x | x
O=C(C1CCCC1)N1CC2(C1)[C@H](c1ccccc1)[C@H](CO)N2CC1CCCC1 | 11.1 | -15.1 | x | x | x | x | x
COc1ccc(-c2cnc3c(c2)C(=O)N([C@@H](C)CO)C[C@H](C)[C@H](CN(C)S(=O)(=O)c2ccc(OC)cc2)O3)cc1 | x | -82.7* | 84.5 | x | x | x | x
O=C([C@H]1[C@H](CO)[C@H]2Cn3c(ccc(-c4ccccc4F)c3=O)[C@@H]1N2C(=O)C1CCC1)N1CCOCC1 | 2.8 | 12.7 | 59.8 | x | x | x | x
SMILES | C diff growth | Pf Dd2 inh | T cruzi growth-1 | T cruzi growth-2 | T cruzi growth-3 | 3T3 cytotox | NIH3T3 tox 2
C[C@@H]1CN([C@H](C)CO)S(=O)(=O)c2ccc(C#Cc3cccc(F)c3)cc2O[C@@H]1CN(C)S(=O)(=O)c1ccccc1F | 6.8 | -72.7 | 103.9* | 102.3* | 112.6* | 24.8 | 40.0*
C[C@@H]1CN([C@@H](C)CO)S(=O)(=O)c2ccc(C3=CCCC3)cc2O[C@H]1CN(C)Cc1ccccc1 | 8.4 | -56.0 | 80.1 | x | x | x | x
COc1ccc(NC(=O)Nc2ccc3c(c2)C(=O)N([C@H](C)CO)C[C@@H](C)[C@@H](CN(C)Cc2ccc(Cl)c(Cl)c2)OCCCC[C@H](C)O3)cc1 | 4.7 | -75.4 | 126.3* | 89.7 | 109.8* | 1.9 | 5.3
O=C(NCC[C@@H]1CC[C@@H](NS(=O)(=O)c2cccc(F)c2)[C@@H](CO)O1)C1CCC1 | -0.6 | 2.8 | x | x | x | x | x
COc1cccc(NC(=O)N(C)C[C@@H]2Oc3ncc(C#Cc4ccccc4)cc3C(=O)N([C@@H](C)CO)C[C@H]2C)c1 | -6.2 | -36.6 | 117.7* | 111.0* | 102.7* | 6.3 | 3.0
CC(C)NC(=O)N(C)C[C@@H]1Oc2ncc(C#Cc3ccccc3F)cc2C(=O)N([C@@H](C)CO)C[C@@H]1C | -6.1 | -57.9 | 83.1 | x | x | x | x
CC(C)NC(=O)N1CCCCN2[C@H](CO)[C@@H](c3ccc(C#Cc4ccccc4)cc3)[C@@H]2C1 | 31.6 | 8.5 | 101.0* | 107.4* | 91.2 | 30.0 | 104.8*
C[C@@H]1CN([C@@H](C)CO)S(=O)(=O)c2ccc(Br)cc2O[C@@H]1CN(C)Cc1cccnc1 | 0.3 | 24.5 | 112.2* | 107.0* | 80.4 | 10.8 | 13.1
Cn1cnc(S(=O)(=O)N2CCCCN3[C@H](CO)[C@@H](c4ccc(-c5ccccc5)cc4)[C@@H]3C2)c1 | -5.7 | 25.6 | 99.6* | 65.2 | -2.4 | 11.3 | 27.6*
O=C(C[C@@H]1CC[C@@H]2[C@H](COC[C@H](O)CN2S(=O)(=O)c2ccc(F)cc2)O1)NCC1CCCCC1 | 4.8 | x | u | 1.9 | 1.2 | -8.4 | 20.6
C[C@H](O)C#Cc1ccc([C@H]2[C@@H](CO)N3CCCCN(S(=O)(=O)c4ccccc4)C[C@@H]23)cc1 | -1.0 | -14.1 | 90.2 | x | x | x | x
CO[C@H](CN(C)C(=O)Nc1ccc(C(F)(F)F)cc1)[C@H](C)CN(Cc1ccccc1Cl)[C@H](C)CO | x | -64.5 | 105.1* | 110.3* | 82.3 | 46.1* | 104.5*
Cc1noc(C)c1NC(=O)N(C)C[C@@H]1Oc2ncc(C#CC3CC3)cc2C(=O)N([C@@H](C)CO)C[C@H]1C | x | 17.5 | 53.2 | x | x | x | x

High-throughput results deposited in PubChem BioAssay by Broad Institute.
